Here are results for eleven compounds from article PMC5540273 (PLoS ONE, 2017).

Molecules are shown by their SMILES.

Test systems include PKMYT1; PKN1; PKN2; PLK1; PLK2; PLK3; PLK4; PRKCD; PRKCE.
What all share (conditions): concentration: 1 μM, replicates: in singlicate; n = 1
In a further experiment the test system is T1, PKAC-beta.
T1 construct: gene PRKACB
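Further: KINOMEscan kinase panel screen.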

On to `O=C(Nc1n[nH]c2nc(-c3cccs3)c(Br)cc12)C1CC1` [SB-735297], for which the “%Inh” value is 2% in the experiment on PKAC-beta; 0% in the experiment on PKMYT1; 0% in the experiment with PKN1; 0% in the experiment with PKN2; 9% in the experiment on PLK1; 19% in the experiment on PLK2. Also, the “%Inh” value was 7% in the experiment on PLK3, 8% in the experiment on PLK4, 7% in the experiment with PRKCD and 19% in the experiment with PRKCE.

Consider `Cc1cnc(N)c(/C=C/c2cncc(C(=O)NCCc3ccc(Cl)cc3Cl)c2)c1.Cl` [GSK190937], for which the “%Inh” value in the experiment on PKMYT1 was 0%; with PKN1 it was 7%; in the experiment on PKN2 it was 0%; in the experiment with PLK1, 0%; with PLK2 it was 0%; with PLK3, 0%. For the same compound, the entries for the “%Inh” value with PLK4, with PRKCD and in the experiment with PRKCE were 0%, 8% and 21%, respectively.

Turning to `Cc1ccc(-c2nc(Nc3ccncc3)c3ccccc3n2)s1` [GSK189015], the “%Inh” value in the experiment with PKAC-beta came out at 18%; in the experiment on PKMYT1, 19%; with PKN1, 26%; in the experiment on PKN2, 20%; with PLK1, 0%; in the experiment on PLK2, 0%. The “%Inh” value with PLK3 is given as 0%; in the experiment on PLK4, 0%; in the experiment on PRKCD, 15%; with PRKCE, 0%.

On to `CCc1ccc(-c2ccc3c(c2)-c2n[nH]cc2S(=O)(=O)N3C)cc1`, for which the “%Inh” value in the experiment with PKAC-beta is listed as 12%; with PKMYT1, 2%; in the experiment with PKN1, 0%; with PKN2, 0%; in the experiment with PLK1, 6%; in the experiment with PLK2, 0%. Further, the “%Inh” value came to 7% in the experiment with PLK3, 0% in the experiment on PLK4, 0% in the experiment on PRKCD and 14% in the experiment with PRKCE.

Consider `Cn1cncc1C(=O)NC1CCN(c2ccnc(Nc3ccc(F)cc3)n2)C1` (stereo not shown) [GSK1379717], for which the “%Inh” value in the experiment with PKAC-beta stood at 0%; in the experiment with PKMYT1, 0%; with PKN1, 52%; with PKN2, 0%; in the experiment with PLK1, 12%; in the experiment with PLK2 it was 0%. Besides, the “%Inh” value was 11% with PLK3, 0% with PLK4, 0% with PRKCD and 0% in the experiment on PRKCE.

On to `Cc1ccc(NC(=O)c2ccc(Cl)cc2)cc1-c1ccc(C(=O)Nc2ccncc2)cc1` [GSK1398467], for which the “%Inh” value is 0% with PKAC-beta; 2% with PKMYT1; 2% in the experiment with PKN1; 0% in the experiment with PKN2; 0% with PLK1; 0% with PLK2. Also, the “%Inh” value amounted to 0% in the experiment with PLK3, 0% in the experiment on PLK4, 3% in the experiment with PRKCD and 15% in the experiment on PRKCE.

As for `COc1cccc(CNC(=O)NC2CCN(c3ccnc(Nc4ccc(F)cc4)n3)C2)c1` (stereo not shown) [GSK1379723], the “%Inh” value is 0% with PKAC-beta; 2% in the experiment with PKMYT1; 4% with PKN1; 0% in the experiment with PKN2; 0% in the experiment with PLK1; 0% with PLK2. In addition, the “%Inh” value in the experiment on PLK3 is 0%; in the experiment on PLK4, 0%; with PRKCD it was 0%; in the experiment with PRKCE it was 9%.

As to `Cc1cccc2c(-c3ccncn3)c(-c3ccc(F)cc3)nn12` [GW515532], the “%Inh” value in the experiment on PKAC-beta was found to be 15%; in the experiment with PKMYT1, 5%; with PKN1 it was 23%; in the experiment with PKN2, 0%; in the experiment with PLK1, 0%; with PLK2, 0%. The “%Inh” value came to 0% in the experiment with PLK3, 0% with PLK4, 5% with PRKCD and 0% in the experiment with PRKCE.

Regarding `CS(=O)(=O)CCNCc1nc(-c2ccc3ncnc(Nc4ccc(OCc5ccccc5)c(Cl)c4)c3c2)cs1.Cl` [GW582764], the “%Inh” value came to 2% in the experiment with PKAC-beta; 0% in the experiment with PKMYT1; 0% in the experiment with PKN1; 0% in the experiment with PKN2; 0% in the experiment on PLK1; 0% with PLK2. Moreover, the “%Inh” value in the experiment with PLK3 is 0%; with PLK4 it was 0%; in the experiment on PRKCD, 0%; in the experiment with PRKCE, 6%.

Take `CCCCc1nn2ncccc2c1-c1ccnc(NC2CC2)n1` [GW684374]: the “%Inh” value in the experiment with PKAC-beta worked out at 0%; in the experiment with PKMYT1, 0%; in the experiment on PKN1, 18%; in the experiment with PKN2, 0%; with PLK1, 0%; with PLK2 it was 0%. Moreover, the “%Inh” value with PLK3 stood at 0%; in the experiment on PLK4 it was 0%; with PRKCD, 0%; in the experiment with PRKCE, 1%.

For `FC(F)(F)c1ccccc1-c1cc(-c2c[nH]nc2-c2ccccn2)ccn1` [GW679396], the “%Inh” value in the experiment on PKAC-beta was 17%; in the experiment with PKMYT1 it was 5%; with PKN1, 0%; in the experiment with PKN2, 12%; with PLK1 it was 1%; in the experiment with PLK2, 0%. In addition, the “%Inh” value with PLK3 was determined as 0%; in the experiment on PLK4, 1%; with PRKCD, 6%; with PRKCE, 11%.
